# CYP2C19 inhib = inhibitors of human CYP2C19. AID 778. P33261. inhibition, % at 5 µM. CYP2C19 Supersomes, luciferin-H EGE luminescence, 30 min. 96,000 tested, 21% active;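 active means CYP2C19 inhibition above a set limit at 5 µM in the primary screen, cut at about 50% in these data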;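 further: plate controls were negative control wells for no effect and 2.5 mM tranylcypromine positive control for full effect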
# sEH inhibitor = soluble epoxide hydrolase (human) inhibition | 91,000 tested, 0.34% active | recombinant human sEH enzymatic activity assay | AID 707 | inhibition, % at 2 µM; in the data active means inhibition above about 80%
# CYP2C19 activ = increases human CYP2C19 enzyme activity; recombinant CYP2C19, luciferin-H EGE luminescence; active compounds read high; 0 = fully inhibited enzyme, 1 = untreated enzyme; activation factor at 5 µM; 96,000 tested, under 10 active;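 active means activation factor of at least 2 at 5 µM in the primary screen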;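 further: 0 = wells with 2.5 mM tranylcypromine and 1 = vehicle-only wells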
# sEH act = increases human soluble epoxide hydrolase activity; activation, % at 2 µM; P34913; 91,000 tested, 0.04% active; purified human sEH enzymatic activity, activator screen; in the data active means activation above about 37%
# CYP2C9 activ = CYP2C9 (human) activation; recombinant CYP2C9, luciferin-H conversion, luminescence; active compounds read high; factor 1 = untreated enzyme, 0 = blocked; P11712; activation factor at 5 µM; 96,000 tested, 1.4% active;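 active means activation factor of 2 or more for CYP2C9 at a 5 µM dose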;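 further: 0 = sulfaphenazole-blocked wells and 1 = vehicle-only wells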
# Target sequence (P11712 whole entry, looked up): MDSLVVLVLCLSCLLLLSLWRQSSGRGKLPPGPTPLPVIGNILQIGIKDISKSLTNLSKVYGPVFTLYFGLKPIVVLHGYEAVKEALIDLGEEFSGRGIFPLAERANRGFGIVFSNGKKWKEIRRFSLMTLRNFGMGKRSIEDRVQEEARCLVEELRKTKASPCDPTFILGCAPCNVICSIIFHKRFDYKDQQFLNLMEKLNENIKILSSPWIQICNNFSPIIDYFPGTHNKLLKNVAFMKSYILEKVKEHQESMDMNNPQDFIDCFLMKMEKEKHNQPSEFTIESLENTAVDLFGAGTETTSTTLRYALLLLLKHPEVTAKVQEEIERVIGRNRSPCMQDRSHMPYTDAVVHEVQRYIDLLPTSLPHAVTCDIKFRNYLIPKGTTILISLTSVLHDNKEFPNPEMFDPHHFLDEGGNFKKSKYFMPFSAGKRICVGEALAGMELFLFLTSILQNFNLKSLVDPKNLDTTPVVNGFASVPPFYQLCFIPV
# CYP2C9 inh = inhibitors of human CYP2C9. AID 777. inhibition, % at 5 µM. P11712. CYP2C9 Supersomes, luciferin-H conversion, luminescence. 96,000 tested, 20% active;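 active means blocking of liver enzyme CYP2C9 beyond about 50% at 5 µM, limit read from the data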
# The depositor's hits bear a star; · = no result given. Most compounds without a hit are left out; they make up all but 27% or so of the library.
SMILES,CYP2C19 inhib,sEH inhibitor,CYP2C19 activ,sEH act,CYP2C9 activ,CYP2C9 inh
Cc1ccc2c(c1)CC1(CN2C)C(=O)NC(=O)N(CCC2=CCCCC2)C1=O (stereo not given),29,-6,0.7,6,0.6,44
CC(C)c1cccc(C(C)C)c1OCCn1ccnc1,99*,60,0,-61,0.2,78*
CCC(C)N1C(=O)NC(=O)C2(Cc3cc(C)ccc3N(C)C2)C1=O (stereo not given),89*,·,0.1,·,0.3,70*
Cc1ccc(C2N(c3cc(C)on3)C(=O)C3CCCN32)cc1 (stereo not given),-9,·,1.1,·,1,-3
CCOC(=O)c1c(C)n(CCOC)c2ccc(O)cc12,69*,-2,0.3,-2,0.6,35
CN(C)C1=NP(N(C)C)(N(C)C)=NC(c2ccccc2)=N1,3,3,1,-3,1,-4
CCn1ncc(/C=C2/CC3C4CC=C5CC(O)CCC5(C)C4CCC3(C)C2=O)c1C (stereo not given),·,18,·,-15,·,·
CC1(C)CC(=O)C(C=NCCN2CCN(C(=O)Cc3ccc(F)cc3)CC2)=C(O)C1,0,·,1,·,1,-4
O=C(COc1ccc(Br)cc1)N1CCN(Cc2c[nH]c3ccccc23)CC1,86*,16,0.1,-14,0.1,89*
COC(=O)CC1=C(C(=O)OC)C2(C(=O)Nc3c(C)cccc32)C(C#N)=C(N)O1 (stereo not given),-6,·,1.1,·,1,1
O=c1[nH]c(=S)n(CCC2=CCCCC2)c(O)c1C=NCCCn1ccnc1,93*,2,0.1,-3,0,98*
Cc1cc(OCC(=O)Nc2cc(C)nn2-c2ccccn2)c2c3c(c(=O)oc2c1)CCC3,3,·,1,·,0.5,48
CCCCn1c(O)c(C(C)=NCCN2CCCCC2)c(=O)[nH]c1=O,3,-17,1,19,1,4
O=P(O)(O)C#Cc1ccccc1,-3,·,1,·,0.8,20
COc1nc(NC(C)C)nc(NC(C)C)n1,7,-16,0.9,12,0.9,10
Cc1ccc(C)c(C2(O)CC(C)N(C)CC2C)c1 (stereo not given),-16,·,1.2,·,1.1,-11
COc1ccc(Oc2cc(NC(=O)c3nn(C)cc3[N+](=O)[O-])cc([N+](=O)[O-])c2)cc1,66*,6,0.3,-5,0.1,91*
COCCOC(=O)c1c(N)n(Cc2ccc(OC)cc2)c2nc3ccccc3nc12,64*,·,0.4,·,0.2,83*
O=C1C2(c3ccccc3)CN3CN(C2)CC1(c1ccccc1)C3,55*,17,0.5,-14,1.2,-21
CC12CN3C(O)C(C)(C1)CC(C)(C2)C3O (stereo not given),10,-9,0.9,10,1,-1
OCCOCC#CCN1CCOCC1,-7,8,1.1,-7,0.9,6
Cn1c(O)c(C(=O)c2ccccc2F)c(=O)n(C)c1=O,-1,-2,1,3,0.7,31
CCC(=Nc1ccc2c(c1)CCC2)c1c(O)n(C)c(=O)n(C)c1=O,-6,·,1.1,·,1,1
C=CCN1C(=O)NC(=O)/C(=C/c2ccc(OC)c(CSc3ccccn3)c2)C1=O,52*,10,0.5,-8,0.8,19
CCC(=NCc1cccnc1)c1c(O)n(C2CCCCC2)c(=O)[nH]c1=O,98*,-7,0,4,0.2,83*
SMILES,CYP2C19 inhib,sEH inhibitor,CYP2C19 activ,sEH act,CYP2C9 activ,CYP2C9 inh
CCCC/C(=N\O)c1c[nH]c2ccccc12,69*,3,0.3,-1,0.7,28
CCN1CCN(C(=O)COc2ccc3c(c2)C(=O)CC2(CCN(C(C)=O)CC2)O3)CC1,3,-9,1,11,0.9,12
CCOC(=O)c1c(/N=C/c2c(O)n(-c3ccc(F)cc3)c(=S)[nH]c2=O)sc2c1CCCC2,-10,3,1.1,-2,0.6,37
O=c1[nH]c(=O)n(CCC2=CCCCC2)c(O)c1C=NCCCn1ccnc1,86*,25,0.1,-25,0,97*
NC1CCCCC1N=Cc1c(O)n(Cc2ccc(F)cc2)c(=O)[nH]c1=O (stereo not given),12,2,0.9,-3,0.2,76*
COc1ccc(CCNCc2ccc(OC)c(OC)c2OC)cc1,62*,-7,0.4,7,0.9,8
C1=C(CCNCc2ccccc2)CCCC1,70*,20,0.3,-18,0.8,19
O=c1[nH]c(=O)n(C2CCCCC2)c(O)c1C=NCCCn1ccnc1,61*,·,0.4,·,0.5,50*
O=C(COc1ccccc1)N1CCN(C2CC3CCC2C3)CC1 (stereo not given),·,-5,·,6,·,·
CCC(=NCCCN(CC)CC)c1c(O)n(C2CCCCC2)c(=O)[nH]c1=O,56*,6,0.4,-4,0.9,8
Oc1ccc(Br)cc1CN1CCN(c2ccccc2)CC1,24,-10,0.8,12,0.4,64*
CCCCCCCSc1cc(OC)c(CCN(C)C)cc1OC,67*,-9,0.3,7,1,-1
Cc1cc(C)c(S(=O)(=O)NCC2CCC(C(=O)N3CCC4(CC3)OCCO4)CC2)c(C)c1 (stereo not given),26,15,0.7,-12,0.9,13
CN(C=O)CP(=O)(O)CN(C)C=O,31,-7,0.7,4,1,1
COc1ccc2c(c1)c(C(=O)O)c(C)n2CC(C)C,85*,-11,0.2,12,0.9,6
O=C(c1cc(=O)[nH]c2ccc(Br)cc12)N1CCC2(CC1)OCCO2,10,-8,0.9,5,0.9,7
O[C@H]1C2CCC1C(N1CCCCC1)CC2 (stereo not given in full),-11,-1,1.1,3,1.1,-6
CC(C)(C)n1c(O)c(C=Nc2ccc3c(c2)CCC3)c(=O)[nH]c1=O,38,-4,0.6,5,0.3,74*
C#CCN1C(=O)C2(C(C#N)=C(N)OC(C)=C2C(=O)OCc2ccccc2)c2ccccc21 (stereo not given),39,·,0.6,·,0.7,31
Nc1ccccc1C(=O)OC1CSC1,-16,6,1.2,-8,1.1,-13
Fc1cccc(CCNCc2ccccn2)c1,14,-2,0.9,2,1,-2
CCCN(CC#CCO)CCC,·,-12,·,12,·,·
Cc1ccc(-n2c(O)c(C=NC3CCCC3)c(=O)[nH]c2=O)c(C)c1,94*,4,0.1,-2,0.9,10
Cc1c(C(=O)N2CCC3(CC2)OCCO3)sc2ncnc(N3CCN(c4ccccn4)CC3)c12,62*,·,0.4,·,0.1,87*

# Screening data from PubChem.
